PubChem BioAssay (NCI)
Compounds without any hit were thinned out: in the full panel of roughly 83,000, 20% have a hit.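 Single-concentration screen, 48 h exposure, 96-well plates. Endpoint: percent growth. Below 10 = active.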 Activity calls are given as the source filed them.

What was measured:
Assay in all cases: NCI-60 one-dose screen, 48 h (100 = growth as untreated, 0 = no growth, -100 = all killed)
Conditions in all cases: 10 µM unless noted
RPMI-8226 leukemia = test system: RPMI-8226 leukemia
OVCAR-8 ovarian = test system: OVCAR-8 ovarian
OVCAR-5 ovarian = test system: OVCAR-5 ovarian
OVCAR-4 ovarian = test system: OVCAR-4 ovarian
SK-OV-3 ovarian = test system: SK-OV-3 ovarian
IGROV1 ovarian = test system: IGROV1 ovarian
OVCAR-3 ovarian = test system: OVCAR-3 ovarian
HS 578T breast = test system: HS 578T breast
NCI/ADR-RES ovarian = test system: NCI/ADR-RES ovarian
T-47D breast = test system: T-47D breast

Measured: growth

C#CCn1cc(C=C2C(=O)NC(=O)NC2=O)c2cc(Cl)ccc21
inactive: RPMI-8226 leukemia 70.3% | OVCAR-8 ovarian 87.5% | OVCAR-5 ovarian 74.3% | OVCAR-4 ovarian 75.9% | SK-OV-3 ovarian 112% | IGROV1 ovarian 82.8% | OVCAR-3 ovarian 88.5% | HS 578T breast 84% | NCI/ADR-RES ovarian 99.8% | T-47D breast 60.8%

CCOc1ccccc1CN1CCc2nc3cc(C(C)(C)C)[nH]n3c(=O)c2C1
inactive: RPMI-8226 leukemia 101% | OVCAR-8 ovarian 103% | OVCAR-5 ovarian 97.9% | OVCAR-4 ovarian 101% | SK-OV-3 ovarian 110% | IGROV1 ovarian 99.5% | OVCAR-3 ovarian 106% | HS 578T breast 100% | NCI/ADR-RES ovarian 91.8% | T-47D breast 98.6%

Cc1ccc2cc3c(N)c4c(C)ccc(C)c4nc3nc2c1
active: T-47D breast 6.15%
inactive: RPMI-8226 leukemia 34.3% | OVCAR-8 ovarian 34.2% | OVCAR-5 ovarian 89.5% | OVCAR-4 ovarian 72.9% | SK-OV-3 ovarian 93.3% | IGROV1 ovarian 75.8% | OVCAR-3 ovarian 81.3% | HS 578T breast 70% | NCI/ADR-RES ovarian 72.7%

Nc1ccc(-c2nn3c(CCC(=O)c4nc5ncccc5[nH]4)nnc3s2)c(O)c1
inactive: RPMI-8226 leukemia 101% | OVCAR-8 ovarian 98.2% | OVCAR-5 ovarian 95% | OVCAR-4 ovarian 98% | SK-OV-3 ovarian 91.4% | IGROV1 ovarian 70.9% | OVCAR-3 ovarian 100% | HS 578T breast 74% | NCI/ADR-RES ovarian 93.8% | T-47D breast 87.1%

CCOC(=O)C1=CN(C)C=C(C(=O)OCC)C1c1cc(Br)c(OCC)c(OC)c1
active: RPMI-8226 leukemia 8.87%
inactive: OVCAR-8 ovarian 56.8% | OVCAR-5 ovarian 63.5% | OVCAR-4 ovarian 54.9% | SK-OV-3 ovarian 86.4% | IGROV1 ovarian 35.6% | OVCAR-3 ovarian 64.9% | HS 578T breast 62.9% | NCI/ADR-RES ovarian 73% | T-47D breast 74.9%

O=C(Nc1ccc(I)cc1F)c1cc(Br)ccc1O
active: RPMI-8226 leukemia -18.9% | OVCAR-8 ovarian 7.13% | SK-OV-3 ovarian -4.76% | OVCAR-3 ovarian 8.04% | HS 578T breast -3.47% | NCI/ADR-RES ovarian 7.79% | T-47D breast -9.09%
inactive: OVCAR-5 ovarian 23.7% | OVCAR-4 ovarian 12.4% | IGROV1 ovarian 16.3%

Oc1c(C(Nc2ccccn2)c2cccc(Oc3ccccc3)c2)ccc2cccnc12 (stereo not given)
active: RPMI-8226 leukemia -50.6% | OVCAR-8 ovarian -85.2% | OVCAR-5 ovarian -84.1% | OVCAR-4 ovarian -96.7% | SK-OV-3 ovarian -90.1% | IGROV1 ovarian -91.7% | OVCAR-3 ovarian -96.6% | HS 578T breast -47.6% | NCI/ADR-RES ovarian -81.1% | T-47D breast -71%

CC(=O)c1ccc2oc(=O)n(Cc3ccc(C#N)cc3)c(=O)c2c1
inactive: RPMI-8226 leukemia 106% | OVCAR-8 ovarian 103% | OVCAR-5 ovarian 103% | OVCAR-4 ovarian 96.3% | SK-OV-3 ovarian 119% | IGROV1 ovarian 108% | OVCAR-3 ovarian 117% | HS 578T breast 103% | NCI/ADR-RES ovarian 110% | T-47D breast 104%

O=C(COc1cc(O)c2c(=O)cc(-c3ccccc3)oc2c1)Nc1ccccc1
inactive: RPMI-8226 leukemia 93.3% | OVCAR-8 ovarian 87.2% | OVCAR-5 ovarian 98.1% | OVCAR-4 ovarian 78.9% | SK-OV-3 ovarian 107% | IGROV1 ovarian 99.1% | OVCAR-3 ovarian 106% | HS 578T breast 80.3% | NCI/ADR-RES ovarian 88.9% | T-47D breast 94.3%

COc1ccc(CN2CCCC(C(=O)c3ccc(C(F)(F)F)cc3)C2)c(O)c1 (stereo not given)
active: OVCAR-3 ovarian 7.49% | NCI/ADR-RES ovarian 9.17%
inactive: RPMI-8226 leukemia 11.8% | OVCAR-8 ovarian 17% | OVCAR-5 ovarian 55% | OVCAR-4 ovarian 45.4% | SK-OV-3 ovarian 26.1% | IGROV1 ovarian 47.5% | HS 578T breast 25.8% | T-47D breast 26.1%

CN1CCN(c2nc(Nc3ccc(O)cc3)nc3ccccc23)CC1
inactive: RPMI-8226 leukemia 32.7% | OVCAR-8 ovarian 30.1% | OVCAR-5 ovarian 82.5% | OVCAR-4 ovarian 82.9% | SK-OV-3 ovarian 57.2% | IGROV1 ovarian 52.1% | OVCAR-3 ovarian 59.5% | HS 578T breast 89.2% | NCI/ADR-RES ovarian 51.1% | T-47D breast 82.2%

O=c1oc2ccc(Cl)cc2c(=O)n1-c1ccc(F)cc1F
inactive: OVCAR-8 ovarian 11.4% | OVCAR-5 ovarian 16.6% | OVCAR-4 ovarian 18.5% | IGROV1 ovarian 16.2%
active: RPMI-8226 leukemia -1.02% | SK-OV-3 ovarian -7.81% | OVCAR-3 ovarian 6.16% | HS 578T breast 8.54% | NCI/ADR-RES ovarian 7.29% | T-47D breast -10.7%

Cc1ccc(NCCNCC(O)CO)c2c(=O)c3ccccc3sc12 (stereo not given)
inactive: RPMI-8226 leukemia 34.6% | OVCAR-8 ovarian 14.2% | OVCAR-5 ovarian 46.8% | OVCAR-4 ovarian 34.7% | SK-OV-3 ovarian 31.8% | IGROV1 ovarian 24.3% | OVCAR-3 ovarian 29.9% | HS 578T breast 33.1% | NCI/ADR-RES ovarian 26.8% | T-47D breast 53.8%

Oc1ccc(-c2nc(-c3ccc4oc5ccc(-c6[nH]c(-c7ccc(O)cc7)nc6-c6ccccc6)cc5c4c3)c(-c3ccccc3)[nH]2)cc1
inactive: RPMI-8226 leukemia 19.8% | OVCAR-8 ovarian 72.8% | OVCAR-5 ovarian 74.3% | OVCAR-4 ovarian 52.9% | SK-OV-3 ovarian 87% | IGROV1 ovarian 34.1% | OVCAR-3 ovarian 43.6% | HS 578T breast 66.8% | NCI/ADR-RES ovarian 72.3% | T-47D breast 46.8%

COc1ccc(OC)c(N(CCN2C(=O)c3ccccc3C2=O)C(=O)CCl)c1
inactive: RPMI-8226 leukemia 32.9% | OVCAR-8 ovarian 65.6% | OVCAR-5 ovarian 65.9% | SK-OV-3 ovarian 91.3% | OVCAR-3 ovarian 14.6% | HS 578T breast 52.6% | NCI/ADR-RES ovarian 49.2% | T-47D breast 95.4%
active: OVCAR-4 ovarian -49.5% | IGROV1 ovarian -73.4%

CC[C@]1(O)C[C@@H]2CN(CCc3c([nH]c4ccccc34)[C@@](C(=O)OC)(c3cc4c(cc3OC)N(C)[C@H]3[C@@](O)(C(=O)OC)[C@H](OC(=O)CCCBr)[C@]5(CC)C=CCN6CC[C@]43[C@@H]65)C2)C1
inactive: OVCAR-8 ovarian 19.4% | OVCAR-5 ovarian 24.9% | OVCAR-4 ovarian 35.3% | SK-OV-3 ovarian 30.8% | IGROV1 ovarian 11.2% | NCI/ADR-RES ovarian 13.8% | T-47D breast 74.2%
active: RPMI-8226 leukemia 6.27% | OVCAR-3 ovarian -1.93% | HS 578T breast 8.92%

C#CCn1cc(C=C2C(=O)N(C)C(=O)N(C)C2=O)c2cc(Cl)ccc21
inactive: RPMI-8226 leukemia 105% | OVCAR-8 ovarian 107% | OVCAR-5 ovarian 108% | OVCAR-4 ovarian 109% | SK-OV-3 ovarian 115% | IGROV1 ovarian 102% | OVCAR-3 ovarian 108% | HS 578T breast 91.4% | NCI/ADR-RES ovarian 107% | T-47D breast 112%

COC(=O)C1(C)COP(=O)(Nc2ccc(OC)cc2)OC1 (stereo not given)
inactive: RPMI-8226 leukemia 97.7% | OVCAR-8 ovarian 101% | OVCAR-5 ovarian 108% | OVCAR-4 ovarian 108% | SK-OV-3 ovarian 108% | IGROV1 ovarian 108% | OVCAR-3 ovarian 107% | HS 578T breast 106% | NCI/ADR-RES ovarian 99.5% | T-47D breast 93.1%

COc1ccc(C2C3=C(COC3=O)N(CCO)c3cc4c(cc32)CCC4)cc1OC (stereo not given)
active: OVCAR-3 ovarian -18.6%
inactive: RPMI-8226 leukemia 33.4% | OVCAR-8 ovarian 26.7% | OVCAR-5 ovarian 57.3% | OVCAR-4 ovarian 28.3% | SK-OV-3 ovarian 24.8% | IGROV1 ovarian 24.2% | HS 578T breast 21.1% | NCI/ADR-RES ovarian 31.3% | T-47D breast 22.6%

COc1ccc(-n2c(C(O)c3ccccc3)n[nH]c2=S)cc1 (stereo not given)
inactive: RPMI-8226 leukemia 93.3% | OVCAR-8 ovarian 103% | OVCAR-5 ovarian 93.4% | OVCAR-4 ovarian 102% | SK-OV-3 ovarian 101% | IGROV1 ovarian 99.1% | OVCAR-3 ovarian 95.8% | HS 578T breast 111% | NCI/ADR-RES ovarian 103% | T-47D breast 97.7%

COc1ccc(OC)c(/C=C/C(=O)c2c(C)nc3ccccc3c2/C=C/c2ccccc2)c1
inactive: RPMI-8226 leukemia 19.5% | OVCAR-8 ovarian 40.5% | OVCAR-5 ovarian 80% | OVCAR-4 ovarian 59.3% | SK-OV-3 ovarian 91% | IGROV1 ovarian 52.6% | OVCAR-3 ovarian 37.4% | HS 578T breast 68% | NCI/ADR-RES ovarian 58.9% | T-47D breast 30.6%

COc1ccc(-c2cn[nH]c2-c2ccc(OC)c(O)c2)cc1
inactive: RPMI-8226 leukemia 77.5% | OVCAR-8 ovarian 88.4% | OVCAR-5 ovarian 99.1% | OVCAR-4 ovarian 90.2% | SK-OV-3 ovarian 86.8% | IGROV1 ovarian 77.2% | OVCAR-3 ovarian 81.1% | HS 578T breast 75.9% | NCI/ADR-RES ovarian 49.2% | T-47D breast 73.6%

CCCCCCc1cc2cc(-c3nc4ccccc4[nH]3)c(=Nc3ccccc3C)oc2cc1O
inactive: OVCAR-8 ovarian 55.8% | OVCAR-5 ovarian 57.7% | OVCAR-4 ovarian 39.4% | SK-OV-3 ovarian 67% | IGROV1 ovarian 39.5% | OVCAR-3 ovarian 41.9% | HS 578T breast 68.8% | NCI/ADR-RES ovarian 49.9% | T-47D breast 29%
active: RPMI-8226 leukemia -20.2%

CCOC(=O)C1(C(=O)OCC)N=C(c2ccccc2)C=C1c1ccccc1
inactive: RPMI-8226 leukemia 61.6% | OVCAR-8 ovarian 87.2% | OVCAR-5 ovarian 97.8% | OVCAR-4 ovarian 81.6% | SK-OV-3 ovarian 105% | IGROV1 ovarian 92.4% | OVCAR-3 ovarian 86.9% | HS 578T breast 94.9% | NCI/ADR-RES ovarian 76.5% | T-47D breast 62.2%

COc1cccc(/C=C/C(=O)c2c(C)nc3ccccc3c2/C=C/c2ccccc2)c1OC
inactive: OVCAR-8 ovarian 21.6% | OVCAR-5 ovarian 36.4% | OVCAR-4 ovarian 46.3% | SK-OV-3 ovarian 89.8% | IGROV1 ovarian 20.9% | HS 578T breast 37.5% | NCI/ADR-RES ovarian 10% | T-47D breast 11.2%
active: RPMI-8226 leukemia 6.11% | OVCAR-3 ovarian 2.68%

Cn1c(C(=O)c2cccc3ccccc23)nc2ccccc21
inactive: RPMI-8226 leukemia 17.6% | OVCAR-5 ovarian 49% | OVCAR-4 ovarian 19.9% | SK-OV-3 ovarian 22% | OVCAR-3 ovarian 29.6% | HS 578T breast 45.7% | T-47D breast 17%
active: OVCAR-8 ovarian -1.81% | IGROV1 ovarian -6.8% | NCI/ADR-RES ovarian 4.01%

Cn1nc(C(F)(F)F)c(-c2ccc(Cl)c(C(F)(F)F)c2)c1-c1ccc(OCc2ccc(Cl)cc2)cc1O
inactive: OVCAR-5 ovarian 53.4% | OVCAR-4 ovarian 30.2% | SK-OV-3 ovarian 20.6% | IGROV1 ovarian 38.9% | HS 578T breast 22.8%
active: RPMI-8226 leukemia -17.9% | OVCAR-8 ovarian 7.41% | OVCAR-3 ovarian 1.24% | NCI/ADR-RES ovarian 8.38% | T-47D breast -0.38%

O=c1oc2ccc(I)cc2c(=O)n1-c1ccc(Br)cc1F
inactive: OVCAR-5 ovarian 20.7% | OVCAR-4 ovarian 17.1% | IGROV1 ovarian 16.3%
active: RPMI-8226 leukemia -26.2% | OVCAR-8 ovarian 8.2% | SK-OV-3 ovarian -9.81% | OVCAR-3 ovarian 5.84% | HS 578T breast -4.87% | NCI/ADR-RES ovarian 7.59% | T-47D breast -7.37%
